High-throughput results (PubChem)
Most compounds without a hit are left out; they make up all but 12% or so of the library.
HP1b binding inh – blocks HP1-beta chromodomain binding to methylated histone tails; AlphaScreen HP1-beta / biotin-H3K9me3 peptide binding; P83916; Potency, µM (highest dose often 114 µM), most hits filed as inhibitors; 0.56% of 390,000 active; also: nearly all actives have a fitted effect of over 70% in size
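Compound inhibition of the preformed complex between 50 nM HP1-beta and 50 nM biotinylated H3K9me3 peptide was read by AlphaScreen. Buffer was PBS pH 7.4 with 0.01% Tween-20. Incubations ran 30 min at room temperature, with 10 ug/mL donor/acceptor beads.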
BAZ2B block – inhibitors of human BAZ2B bromodomain; AID 504333; AlphaScreen BAZ2B-H3K14Ac peptide displacement; Potency, µM (highest dose often 114 µM), hits mostly inhibitors; Q9UIF8; 4.4% of 360,000 active; also: nearly all actives have a fitted effect of over 60% in size
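AlphaScreen displacement: compounds (up to 110uM) incubated 30 min at room temperature with a preformed 50 nM BAZ2B/50 nM biotinylated H3K14Ac peptide complex in PBS pH 7.4 with Tween-20. Donor and acceptor beads at 10 ug/mL final added, 20 min light-protected before reading.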
G9a inh – blocks human histone lysine methyltransferase G9a | Q96KQ7 | G9a H3K9 monomethylation, AlphaScreen, 2 h | Potency, µM (highest dose often 102 µM), hits mostly inhibitors | 8.8% of 350,000 active; also: nearly all actives have a fitted effect of over 75% in size
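Using a bead-based AlphaScreen, monomethylated H3K9 product from 2 h room-temperature reactions (G9a 20 nM, peptide 500 nM, SAM 20 uM) was detected with 0.5 ug/mL rabbit anti-H3K9me1 antibody.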
Sfp PPTase inh – Sfp phosphopantetheinyl transferase inhibition; Biochemical Sfp PPTase activity, qHTS; Potency, µM, hits mostly inhibitors; Q9F4F7; 3.5% of 310,000 active; AID 1490;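 also: the enzyme is Sfp with the accession as filed and its product quenches rhodamine fluorescence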
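After 15 min at room temperature with compound, 15 nM Sfp received 5 uM rhodamine-CoA plus 12.5 uM BHQ-2-ybbR (50 mM Hepes pH 7.6, 10 mM MgCl2). Rate came from the fluorescence difference over 30 min, ex 525/em 598 nm.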
JMJD2A Tudor inh – inhibitors of human JMJD2A Tudor domain | O75164 | AlphaScreen JMJD2A-Tudor / H3K4me3 peptide binding | Potency, µM (doses to about 114 µM), actives largely listed as inhibitors | 4.4% of 390,000 active; also: nearly all actives have a fitted effect of over 50% in size
Numbers stand for hits; . = inactive; ? = inconclusive; / = no result shown; ! = not confirmed by another sample; [ ] = remark or other dose. Calls follow the shape of the dose curve; as a rule, active = well fitted curve in the direction sought with a large enough effect; inconclusive = small, poorly fitted or top-dose-only effect, or another doubt; inactive = no such curve, though single readings can be large; an effect the other way counts as inactive or inconclusive.

SMILES | HP1b binding inh | BAZ2B block | G9a inh | Sfp PPTase inh | JMJD2A Tudor inh
CCN1C(=O)/C(=C/c2nc3ccccc3c(=O)n2-c2ccc(C)cc2)c2ccccc21 | . | . | . | . | .
CC(C)(C)CC(=O)N1CCN(c2ccc(S(=O)(=O)N3CCOCC3)cc2[N+](=O)[O-])CC1 | . | . | .[12.7 µM] | / | .
Cc1cc(C)c(NC(=O)c2sc3nc(C)[nH]c(=O)c3c2C)c(C)c1 | / | . | . | . | /
COc1ccc(NC(=O)c2c(NC(=O)CCC(=O)O)sc(-c3ccccc3)c2C)cc1 | . | . | 5.6µM | 16µM | .
COc1cccc(CNc2ccc3c(c2)ncn3C)c1OC | . | ? | . | . | ?
CC1CN(C(=O)N[C@@H](Cc2ccccc2)C(=O)O)CC(C)O1 (some centres undefined) | . | . | 56.2µM | . | .
COc1cccc(CN(C)C(=O)CNC(=O)c2ccc(-c3ccccc3)cc2)c1OC | . | . | 45µM | . | .
Cc1cc(NC(=O)CSc2nnc(-c3ccco3)n2C)no1 | . | . | .[12.7 µM] | / | .
CC1CCN(C(=O)c2cnn(-c3ccc(Cl)cc3)c2C2CCN(C(=O)OC(C)(C)C)CC2)CC1 | . | . | . | / | .
CCCCNS(=O)(=O)c1ccc2nc(SCC(N)=O)[nH]c2c1 | . | . | . | . | .
CN1CCN(c2ncncc2-c2ccc(N(C)C)cc2)CC1 | / | / | .[0.501 µM] | . | /
CCOc1cc(/C=N/NC(=O)c2ccc(CN3CCOCC3)cc2)ccc1OC | . | . | . | . | .
O=C(O)CCc1ccc(-c2cccs2)n1NC(=O)c1ccco1 | . | . | . | . | .
Cc1ccc(C(=O)CN(CCCC(N)=O)C(=O)c2ccncc2)cc1 | . | . | .[2.33 µM] | / | .
CCN(CC)S(=O)(=O)c1ccc2oc(Nc3ccccc3)nc2c1 | . | . | 32µM | . | ?
Cc1cc(O)c2c(c1O)C(=O)C(O)=C(O)C2=O | / | / | / | 45µM | /
O=C(NCCCN1CCOCC1)c1ccc2c(c1)N(Cc1cccc(Cl)c1)C(=O)c1ccccc1S2 | . | ? | . | / | .
Cc1cc(OCC(=O)Nc2cnn(CCCC(=O)O)c2)ccc1Cl | . | . | 14µM! | . | .
Cc1cc(O)c(C(=O)/C=C/c2cccc([N+](=O)[O-])c2)c(=O)o1 | . | ? | 13µM | . | ?
CSc1nc(-c2ccco2)nn1S(=O)(=O)c1ccc(C)cc1 | . | . | 40µM | 45µM | .
Cn1c(Cc2c[nH]c3ccccc23)n[nH]c1=S | . | . | ? | . | 5µM
CCOc1ccccc1NC(=O)NCCN1CCCCC1 | . | . | . | . | .
O=C(CC(Sc1ccc(Br)cc1)C(=O)O)c1ccc(F)cc1 (centres undefined) | . | . | ? | 45µM | .
CC(C)(C)NC(=O)CN(Cc1ccc2c(c1)OCO2)C(=O)CCC(=O)Nc1nccs1 | . | . | 40µM | . | .
CCn1c(NC(=S)Nc2ccccc2)nc2ccccc21 | . | 5.6µM | . | . | ?
SMILES | HP1b binding inh | BAZ2B block | G9a inh | Sfp PPTase inh | JMJD2A Tudor inh
Cc1ccc(CCNC(=O)CCCn2c(=O)c3ccccc3n(Cc3ccccc3C#N)c2=O)cc1 | . | . | . | / | .
Clc1ccc(C2=NNC(=NCc3ccc4c(c3)OCO4)SC2)cc1 | . | . | 28µM | . | ?
COC(=O)c1cccc(Nc2ncnc3sccc23)c1 | . | / | 35µM | . | .
Cc1cc(C)c2c(C)c(C(=O)Nc3c(C)n(C)n(-c4ccccc4)c3=O)oc2c1 | . | . | 70.8µM | . | .
C=CCCCCCCCCCBr | / | / | / | . | /
Cc1ccc(S(=O)(=O)N2[C@@H](c3ccccc3F)C(C(=O)O)=CC[C@H]2c2ccc(Cl)c(Cl)c2)cc1 | . | 70.8µM | .[2.33 µM] | / | .
N#Cc1c(NC(=O)C2CC2)sc2c1CCCCC2 | . | . | 89µM | ? | .
Cc1cc2ccccc2n1CCNC(=O)c1ccc(Br)cc1 | . | . | . | / | .
COCc1nnc(NC(=O)c2ccc(OC)cc2OC)s1 | . | . | / | . | .
CN(C)c1ccc(/C=C2/C[N+](C)(C)C/C(=C/c3ccc(N(C)C)cc3)C2=O)cc1 | 40µM | / | / | / | 40µM
Cc1nn(-c2cccc(Cl)c2)c2nc(C(F)(F)F)[nH]c(=O)c12 | . | . | . | . | .
CCOC(=O)C1CCN(Cc2cc(=O)oc3cc(C)c(Cl)cc23)CC1 | . | . | . | . | ?
CC(C)C(=O)N(Cc1cc(=O)[nH]c2ccccc12)c1ccccc1 | . | . | ? | . | .
O=C(Nc1c(S(=O)(=O)c2ccc(Cl)cc2)csc1Br)c1ccccc1Cl | . | . | . | . | .
Oc1ccccc1-c1n[nH]c(=S)n1Cc1ccccc1 | . | ? | 2.82µM | . | 20µM
COc1cccc(NC(=O)CCC2CCN(Cc3nccs3)CC2)c1 | . | . | ? | . | .
CCN1CCc2c(sc(NC(=O)c3ccc(C(=O)c4ccccc4)cc3)c2C(N)=O)C1 | . | 40µM | 71µM | . | ?
O=S(=O)(NNc1cccc(Cl)n1)c1ccc(Cl)cc1 | . | . | / | 40µM | .
O=C(Nc1nnc(-c2ccncc2)o1)C1CCCCC1 | . | 50µM | ? | . | 20µM
CCCCOC(=O)c1ccc(OC(=O)c2sc3ncn(Cc4cccc(F)c4)c(=O)c3c2C)cc1 | . | . | . | / | .
O=C(NCc1ccc(Cl)cc1)C1CCCN(c2cnccn2)C1 (centres undefined) | . | . | . | . | .
CC1(C(=O)CSc2ncn[nH]2)CCC(=O)O1 (centres undefined) | / | 89µM | 11µM | 56µM | /
CCOc1cc(C(=S)N2CCOCC2)ccc1OC | . | . | 10µM | . | .
Cc1cc(C)c(N(Cc2ccccc2)S(=O)(=O)c2ccc(OCCNC(=O)c3cc4ccccc4o3)cc2)c(C(=O)NO)c1 | / | / | / | . | /
Cc1ncc(CCl)c2c1OC(C)(C)OC2 | . | 50µM | ? | 45µM | ?
COc1ncc2nc(-c3ccc(F)cc3)c(=O)n(Cc3ccc(F)cc3)c2n1 | / | / | .[0.501 µM] | . | /
